Results reported in PubChem BioAssay (Tox21).
Records with an inconclusive call do not appear. Values without a mark were called inactive. Active and inactive are the calls of the source. The call rests on the fitted dose curve; in most records, active means well fitted curve in the direction sought with a large enough effect in the repeat runs; inconclusive means weak or mixed curves; inactive means no such curve, though single readings can be large; an effect the other way counts as inactive or inconclusive.

Molecular target: Aryl hydrocarbon receptor (Homo sapiens) (UniProt P35869)
Experiment: qHTS assay to identify small molecule that activate the aryl hydrocarbon receptor (AhR) signaling pathway (AID 743085); further: nearly all actives have a fitted effect of over 15% in size;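 on activation: HG2L7.5c1 human HepG2 liver cells with stably integrated DRE-driven firefly reporter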
Details: HepG2 AhR-luc (HG2L7.5c1), luciferase, 24 h; series mostly up to 70.3 µM; activation: at the top concentration
Method in brief: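 Measured in HG2L7.5c1 cells: CellTiter-Fluor signal (30 min incubation, 37C) for viability, then luciferase luminescence (30 min, room temperature). Compound contact time was 24 h at 37C, following a 5 h pre-incubation.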
On the % scale 0 is the no-effect control and ±100 the full control effect; potency means the concentration at half of the fitted maximal effect.

Sequence of Aryl hydrocarbon receptor (Homo sapiens) (P35869 whole entry, looked up): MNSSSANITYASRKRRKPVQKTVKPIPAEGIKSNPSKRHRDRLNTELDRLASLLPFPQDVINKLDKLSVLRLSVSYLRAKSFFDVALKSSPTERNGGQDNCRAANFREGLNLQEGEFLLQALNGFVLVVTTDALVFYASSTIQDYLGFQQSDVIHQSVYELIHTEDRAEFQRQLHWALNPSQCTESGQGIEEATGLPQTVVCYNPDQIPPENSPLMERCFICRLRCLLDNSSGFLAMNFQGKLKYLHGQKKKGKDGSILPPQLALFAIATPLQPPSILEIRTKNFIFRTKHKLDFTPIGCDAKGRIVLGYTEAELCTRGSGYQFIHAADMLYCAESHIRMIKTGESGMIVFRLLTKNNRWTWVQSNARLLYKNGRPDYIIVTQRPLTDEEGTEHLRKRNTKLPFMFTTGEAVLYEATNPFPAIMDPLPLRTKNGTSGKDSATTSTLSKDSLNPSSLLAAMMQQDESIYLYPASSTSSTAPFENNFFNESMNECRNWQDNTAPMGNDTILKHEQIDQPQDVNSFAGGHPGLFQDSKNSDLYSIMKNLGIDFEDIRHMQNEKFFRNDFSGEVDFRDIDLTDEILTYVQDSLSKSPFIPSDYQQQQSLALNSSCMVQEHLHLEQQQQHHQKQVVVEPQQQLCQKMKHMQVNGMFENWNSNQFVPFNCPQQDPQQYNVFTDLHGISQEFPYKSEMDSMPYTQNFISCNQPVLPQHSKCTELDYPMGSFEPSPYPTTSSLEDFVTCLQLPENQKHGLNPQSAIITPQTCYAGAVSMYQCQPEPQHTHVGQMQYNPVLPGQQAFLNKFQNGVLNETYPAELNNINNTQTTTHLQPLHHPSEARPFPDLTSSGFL

Row | SMILES | activation [%] | Potency
1 | O=c1c(O)c(-c2ccc(O)cc2O)oc2cc(O)cc(O)c12 | 6.49 | –
2 | C#C[C@]1(OC(C)=O)CC[C@H]2[C@@H]3CCC4=C/C(=N/O)CC[C@@H]4[C@H]3CC[C@@]21CC | -2.58 | –
3 | O=S(=O)(O)c1ccc(Nc2nc(Nc3ccc(/C=C/c4ccc(Nc5nc(Nc6ccc(S(=O)(=O)O)cc6)nc(N(CCO)CCO)n5)cc4S(=O)(=O)O)c(S(=O)(=O)O)c3)nc(N(CCO)CCO)n2)cc1 | -0.0201 | –
4 | Nc1ccc(NCCO)c([N+](=O)[O-])c1 | – | 15.4 µM (active)
5 | Cc1ccc(O)c(O)c1 | – | 29.8 µM (active)
6 | CC(C)(C)c1csc(-c2cc3cc(OCc4ccccc4CC(=O)O)ccc3o2)n1 | 5.09 | –
7 | O=S(=O)(O)c1ccccc1/C=C/c1ccc(-c2ccc(/C=C/c3ccccc3S(=O)(=O)O)cc2)cc1 | 3.23 | –
8 | OCCN1CCN(CCCN2c3ccccc3Sc3ccc(C(F)(F)F)cc32)CC1 | 1.08 | –
9 | CNC(=O)c1ccccc1Sc1ccc2c(/C=C/c3ccccn3)n[nH]c2c1 | – | 3.76 µM (active)
10 | CN1CCC[C@@H]1CCO[C@](C)(c1ccccc1)c1ccc(Cl)cc1 | -0.374 | –
11 | CN1CCN(Cc2cc(-c3ccc4[nH]c(=O)oc4c3)co2)[C@@H](c2ccc(F)cc2)C1 | 0.455 | –
12 | CCOC(=O)c1ccc(C2CCC(NC[C@H](O)COc3ccc(O)c(NS(C)(=O)=O)c3)CC2)cc1 (stereo partly drawn) | 0.0529 | –

Tested on: not listed separately
Experiment: qHTS assay to identify small molecule that activate the aryl hydrocarbon receptor (AhR) signaling pathway - cell viability counter screen (AID 743086); further: nearly all actives have a fitted effect of over 45% in size;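 on viability change, negative = cytotoxic: HepG2 liver cells carrying the AhR DRE luciferase reporter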
Details: HepG2-AhR-luc viability, CellTiter-Fluor, 24 h; series mostly up to 70.3 µM; viability change, negative = cytotoxic: at the top concentration
Method in brief: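 Cytotoxicity counter screen: CellTiter-Fluor signal (30 min, 37 C) in 4000 HepG2 cells/well carrying the DRE-luciferase reporter, following 24 h compound exposure at 37 C.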

Row | SMILES | viability change, negative = cytotoxic | Potency
13 | O=C1NC(=O)[C@@H]2CC=CC[C@H]12 | -8.52% | –
14 | CN(C)C(=O)COC(=O)Cc1ccc(OC(=O)c2ccc(N=C(N)N)cc2)cc1 | 12.6% | –
15 | CCC(=O)C(=O)CC | 0.169% [at 95 µM] | –
16 | C#C[C@]1(OC(C)=O)CC[C@H]2[C@@H]3CCC4=C/C(=N/O)CC[C@@H]4[C@H]3CC[C@@]21CC | -21.9% | –
17 | CCC(C)[O-].CCC(C)[O-].CCOC(=O)/C=C(/C)[O-].[Al+3] | -3.65% | –
18 | Cc1nc(-c2ccc(Cl)cc2)oc1COC(C)(C)C(=O)O | 11.4% | –
19 | CCCCCCC1CCCC(=O)O1 (stereo not drawn) | 12.4% | –
20 | O=c1oc2cc(O)ccc2c2oc3cc(O)ccc3c12 | 17.2% | –
21 | COc1cccc(OC)c1C(=O)O | -3.01% | –
22 | [Cu+] | 23.6% | –
23 | Cc1cc(-n2nc3ccc(Cl)cc3n2)c(O)c(C(C)(C)C)c1 | 16.7% | –
24 | CNC(=O)c1ccccc1Sc1ccc2c(/C=C/c3ccccn3)n[nH]c2c1 | -3.36% | –
25 | CCN(CC)C(=O)c1cc(S(=O)(=O)Cc2ccccc2)c(N2CCC(c3ccccc3)CC2)cc1N(CC)CCN(C)C | – | 23.7 µM (active)
26 | c1ccc(C(O[C@@H]2CCCN(CCc3ccc4c(c3)OCO4)C2)c2ccccc2)cc1 | -5.24% | –
27 | CC/C=C\CCCCCO | 1.48% | –
28 | CN1CCN(Cc2cc(-c3ccc4[nH]c(=O)oc4c3)co2)[C@@H](c2ccc(F)cc2)C1 | – | 52.4 µM (active)
